# Reference: PubChem BioAssay (Tox21)
# “And” between values parts separate entries of the source, which are not always exact repeats. Equal entries are not always repeated. Inconclusive results are not listed. Entries that show only a call come without a potency. Where a structure was tested more than once in an assay, its records may differ in their call. The source made the active and inactive calls. Unless noted, calls follow the shape of the dose curve; as a rule, active = well fitted curve in the direction sought with a large enough effect in the repeat runs; inconclusive = weak or mixed curves; inactive = no such curve, though single readings can be large; an effect the other way counts as inactive or inconclusive.
# How the values were obtained:
# [1] = qHTS assay to identify small molecule antagonists of the retinoid acid receptor (RAR) signaling pathway - cell viability counter screen (AID 1159551); also: nearly all actives have a fitted effect of over 35% in size
# Summary of the method: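 Measured by luminescent ATP detection, viability reflects C3RL4 cells treated 6 h at 37 C with test chemicals in the presence of 1 uM (final) retinol.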
# [2] = qHTS assay to identify small molecule antagonists of the estrogen related receptor (ERR) signaling pathway from Tox21 library - cell viability counter screen (AID 1224834); also: nearly all actives have a fitted effect of over 30% in size; also: potency is read from the fitted curve at half-maximal effect
# Summary of the method: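 Seeded ERR cells were rested 6 h at 37 C/5% CO2 before compounds, positive and negative controls or DMSO were added. Incubation continued for 17.5 h, and viability was then quantified by CellTiter-Fluor fluorescence.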
# [3] = qHTS assay to identify small molecule agonists of the constitutive androstane receptor (CAR) signaling pathway - cell viability counter screen (AID 1224836); also: nearly all actives have a fitted effect of over 45% in size
# Summary of the method: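 Counter screen multiplexed with the CAR reporter readout: HepG2 cells co-transfected with hCAR and the CYP2B6-2.2kb construct receive a 15-concentration compound series and 0.75 uM PK11195 (final), then CellTiter-Fluor fluorescence is read after 23 h.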
# [4] = qHTS assay to identify small molecule antagonists of the constitutive androstane receptor (CAR) signaling pathway - cell viability counter screen (AID 1224837); also: nearly all actives have a fitted effect of over 45% in size
# Summary of the method: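 To flag cytotoxic false antagonists, HepG2 hCAR/CYP2B6-2.2kb cells were treated 23 hr with 15-concentration compound series and 50 nM CITCO at 37 C/5% CO2; CellTiter-Fluor fluorescence was the measured end point.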
# [5] = target: Nuclear receptor subfamily 1 group I member 3 (Homo sapiens) (UniProt Q14994); experiment: qHTS assay to identify small molecule antagonists of the constitutive androstane receptor (CAR) signaling pathway (AID 1224838);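 also: HepG2 cells stably expressing hCAR with CYP2B6 luciferase reporter stimulated by CITCO; nearly all actives have a fitted effect of over 40% in size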
# Summary of the method: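 Human hepatoma HepG2 cells expressing hCAR and a CYP2B6 promoter (2.2 kb) luciferase construct; compound titration (15 points) with 50 nM CITCO final, 24 h at 37 C/5% CO2; luminescence via ONE-Glo after 30 min at room temperature.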
# [6] = target: Nuclear receptor subfamily 1 group I member 3 (Homo sapiens) (UniProt Q14994); experiment: qHTS assay to identify small molecule agonists of the constitutive androstane receptor (CAR) signaling pathway (AID 1224839); also: nearly all actives have a fitted effect of over 15% in size; also: potency is read from the fitted curve at half-maximal effect
# Summary of the method: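 A 15-concentration quantitative screen uses HepG2 cells co-transfected stably with human CAR and CYP2B6-2.2kb reporter. Treatment lasts 24 h with 0.75 uM PK11195 final present; ONE-Glo luminescence is the signal.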
# [7] = qHTS assay to identify small molecule antagonists of the estrogen related receptor signaling pathway with the pleiotropic PPARgamma coactivator (PGC) from Tox21 10K library - cell viability counter screen (AID 1224840; active = well fitted cell-killing curve with a large enough effect in the repeat runs, not every such curve was filed as active; also: nearly all actives have a fitted effect of over 40% in size)
# Summary of the method: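 Seeded PGC/ERR cells (2,000/well, 6 h, 37 C/5% CO2) get compound by pin tool; 17.5 h incubation at 37 C; CellTiter-Fluor added, 30 min, fluorescence measured.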
# [8] = qHTS assay to identify small molecule antagonists of the estrogen related receptor signaling pathway with the pleiotropic PPARgamma coactivator (PGC) from Tox21 10K library (AID 1224841; call rule not given here; also: actives are mostly falling curves and most rising ones were filed inactive; nearly all actives have a fitted effect of over 50% in size; also: potency is read from the fitted curve at half-maximal effect)
# Summary of the method: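 Test chemicals dissolved in DMSO were applied to pre-incubated (6 h) PGC/ERR cells at 2,000 cells/well for an 18 h, 37 C treatment; reporter luminescence was then read using One-Glo.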
# [9] = qHTS assay to identify small molecule agonists of the estrogen related receptor signaling pathway with the pleiotropic PPARgamma coactivator (PGC) from Tox21 10K library (AID 1224842); also: nearly all actives have a fitted effect of over 15% in size; also: potency is read from the fitted curve at half-maximal effect
# Summary of the method: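 PGC/ERR reporter cells (NTP line) were seeded 2,000 per well, rested 6 h at 37 C/5% CO2, then pin-dosed with compounds in DMSO for 18 h at 37 C; luciferase read by One-Glo luminescence after 30 min at room temperature.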
# [10] = target: Thyrotropin receptor (Homo sapiens) (UniProt P16473); experiment: qHTS assay to identify small molecule agonists of the thyroid stimulating hormone receptor (TSHR) signaling pathway (AID 1224843; calls by dose curve; also: nearly all actives have a fitted effect of over 45% in size; also: potency is read from the fitted curve at half-maximal effect)
# Summary of the method: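 Compounds are titrated over 15 concentrations, in triplicate, onto TSHR-HEK293 cells seeded at 800/well. Plates sit 30 min at room temperature before cAMP-d2 and anti-cAMP cryptate are added; signal is read after a further hour.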
# [11] = qHTS assay to identify small molecule antagonists of the retinoic acid receptor (RAR) signaling pathway (AID 1159552; also: nearly all actives have a fitted effect of over 50% in size; also: potency is read from the fitted curve at half-maximal effect)
# Summary of the method: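 Quantitative HTS in C3RL4 RARE-luciferase reporter cells. Compounds were added with 1 uM (final) retinol; luminescence was read after 6 hr.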
# [12] = target: Luciferin 4-monooxygenase (Photinus pyralis) (UniProt P08659); experiment: qHTS assay to identify small molecule inhibitors of firefly luciferase (AID 1224835); also: nearly all actives have a fitted effect of over 25% in size
# Summary of the method: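 Quantitative HTS format; KM concentrations of both substrates. Purified P. pyralis FLuc activity quantified from luminescence images.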
# [13] = qHTS assay to identify small molecule agonists of the retinoic acid receptor (RAR) signaling pathway (AID 1159553); settings: C3RL4 RARE luciferase reporter, agonist, 6 h; activation: at 73.3 µM (top of the series) unless noted
# Summary of the method: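 6 hr compound exposure (DMSO vehicle) of overnight-plated C3RL4 RARE-luc cells at 37 C; luminescence quantified after 30 min RT with luciferase reagent.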
# [14] = qHTS assay to identify small molecule antagonists of the estrogen related receptor (ERR) signaling pathway - cell viability counter screen (AID 1224818)
# Summary of the method: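 Compounds dissolved in DMSO were applied to ERR cells seeded at 2,000 per well 6 h earlier. Cell viability followed 17.5 h later via 30-min CellTiter-Fluor fluorescence.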
# [15] = qHTS assay to identify small molecule antagonists of the estrogen related receptor (ERR) signaling pathway (AID 1224819;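 also: luminescence from an ERR-driven luciferase reporter measured with One-Glo reagent; nearly all actives have a fitted effect of over 50% in size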)
# Summary of the method: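 Compounds dissolved in DMSO were pin-transferred onto ERR cells that had been plated 6 h earlier, and cells were then incubated 18 h at 37 C; signal was luciferase luminescence via One-Glo.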
# [16] = qHTS assay to identify small molecule agonists of the estrogen related receptor (ERR) signaling pathway (AID 1224820)
# Summary of the method: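 An ERR cell line provided by NTP was seeded at 2,000 cells per well and allowed to settle for 6 h before compounds in DMSO were added. After 18 h at 37 C, luciferase activity was measured by One-Glo luminescence.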
# [17] = tested on: estrogen-related receptor alpha (ERRalpha) with PGC-1alpha coactivator, human; experiment: qHTS assay to identify small molecule antagonists of the estrogen related receptor signaling pathway with the pleiotropic PPARgamma coactivator (PGC) (AID 1224821; calls by dose curve;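 also: lower luminescence signal means antagonism of PGC/ERR signalling; nearly all actives have a fitted effect of over 50% in size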)
# Summary of the method: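 A PGC/ERR cell line supplied by NTP is seeded, allowed 6 h at 37 C, and treated with test compounds in DMSO for 18 h. Signal is then measured as luciferase luminescence using One-Glo.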
# [18] = qHTS assay to identify small molecule antagonists of the estrogen related receptor signaling pathway with the pleiotropic PPARgamma coactivator (PGC) cell viability counter screen (AID 1224822)
# Summary of the method: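 Counter screen for cell viability: PGC/ERR cells, 6 h pre-incubation after plating, 17.5 h compound exposure at 37 C, fluorescence from CellTiter-Fluor after 30 min.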
# [19] = qHTS assay to identify small molecule agonists of the estrogen related receptor signaling pathway with the pleiotropic PPARgamma coactivator (PGC) (AID 1224823)
# Summary of the method: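 Compounds dissolved in DMSO are added by pin tool to PGC/ERR cells that have settled for 6 h, and incubation continues 18 h at 37 C. Reporter output is measured as One-Glo luminescence.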
# Chain of Thyrotropin receptor (Homo sapiens) (P16473 whole entry, looked up): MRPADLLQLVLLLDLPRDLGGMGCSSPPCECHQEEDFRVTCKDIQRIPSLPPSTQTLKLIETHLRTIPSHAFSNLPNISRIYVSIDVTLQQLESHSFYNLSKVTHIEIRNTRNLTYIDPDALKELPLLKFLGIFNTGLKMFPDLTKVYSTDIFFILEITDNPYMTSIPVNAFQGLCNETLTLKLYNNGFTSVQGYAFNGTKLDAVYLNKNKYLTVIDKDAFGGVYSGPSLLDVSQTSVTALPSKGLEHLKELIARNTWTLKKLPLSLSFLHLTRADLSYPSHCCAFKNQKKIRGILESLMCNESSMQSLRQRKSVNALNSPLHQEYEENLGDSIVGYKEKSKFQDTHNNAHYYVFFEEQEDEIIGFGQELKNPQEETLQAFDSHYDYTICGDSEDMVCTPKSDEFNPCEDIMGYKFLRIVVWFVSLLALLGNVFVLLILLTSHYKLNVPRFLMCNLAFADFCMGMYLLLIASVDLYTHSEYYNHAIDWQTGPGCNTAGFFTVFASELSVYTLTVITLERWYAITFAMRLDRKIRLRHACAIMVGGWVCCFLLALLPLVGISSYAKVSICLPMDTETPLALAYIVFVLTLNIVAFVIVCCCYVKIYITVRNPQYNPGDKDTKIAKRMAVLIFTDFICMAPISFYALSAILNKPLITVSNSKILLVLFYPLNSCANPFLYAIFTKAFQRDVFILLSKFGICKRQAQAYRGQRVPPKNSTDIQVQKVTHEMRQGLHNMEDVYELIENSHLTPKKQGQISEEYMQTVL
# Chain of Nuclear receptor subfamily 1 group I member 3 (Homo sapiens) (Q14994 whole entry, looked up): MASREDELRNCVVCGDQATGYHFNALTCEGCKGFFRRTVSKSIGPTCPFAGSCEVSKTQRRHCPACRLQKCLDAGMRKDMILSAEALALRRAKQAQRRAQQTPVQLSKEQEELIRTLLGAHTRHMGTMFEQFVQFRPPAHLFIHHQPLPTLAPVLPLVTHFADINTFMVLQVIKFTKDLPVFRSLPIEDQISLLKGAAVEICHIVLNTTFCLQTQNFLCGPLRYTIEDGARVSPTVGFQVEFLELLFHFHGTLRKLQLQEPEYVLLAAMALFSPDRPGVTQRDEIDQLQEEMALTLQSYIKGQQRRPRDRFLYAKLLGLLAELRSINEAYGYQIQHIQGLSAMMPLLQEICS
# Chain of Luciferin 4-monooxygenase (Photinus pyralis) (P08659 whole entry, looked up): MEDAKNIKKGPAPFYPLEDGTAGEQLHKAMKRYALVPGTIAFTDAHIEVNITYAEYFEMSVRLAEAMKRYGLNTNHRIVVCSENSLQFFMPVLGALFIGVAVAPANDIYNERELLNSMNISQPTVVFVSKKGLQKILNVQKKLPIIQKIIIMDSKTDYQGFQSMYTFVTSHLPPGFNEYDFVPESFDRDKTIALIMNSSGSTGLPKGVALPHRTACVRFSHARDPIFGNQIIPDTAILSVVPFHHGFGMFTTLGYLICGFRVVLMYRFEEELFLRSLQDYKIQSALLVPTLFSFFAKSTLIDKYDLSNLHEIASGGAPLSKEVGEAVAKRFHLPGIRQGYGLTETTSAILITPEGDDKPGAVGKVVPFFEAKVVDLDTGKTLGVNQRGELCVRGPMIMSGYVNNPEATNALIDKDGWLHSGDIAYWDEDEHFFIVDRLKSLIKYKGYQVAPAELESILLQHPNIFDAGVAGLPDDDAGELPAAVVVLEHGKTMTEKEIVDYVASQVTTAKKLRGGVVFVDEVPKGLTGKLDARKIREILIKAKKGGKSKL
Compound,Potency [1],Potency [2],Potency [3],Potency [4],Potency [5],Potency [6],Potency [7],Potency [8],Potency [9],Potency [10],Potency [11],Potency [12],Potency [13],outcome [14],outcome [15],outcome [16],outcome [17],outcome [18],outcome [19],"viability change, negative = cytotoxic [2]"
CCCCCC=O,inactive,inactive,inactive,inactive,inactive,inactive,inactive,inactive,inactive,inactive,–,–,–,–,–,–,–,–,–,–
CC(=O)Oc1c(C)c(C)c2c(c1C)CC[C@@](C)(CCC[C@H](C)CCC[C@H](C)CCCC(C)C)O2,inactive,inactive,inactive,inactive,inactive,inactive,inactive,inactive,inactive,inactive,inactive,inactive,–,–,–,–,–,–,–,–
CC(=O)[C@H]1CC[C@H]2[C@@H]3CC=C4C[C@@H](O)CC[C@]4(C)[C@H]3CC[C@]12C,inactive,inactive,inactive,inactive,inactive,inactive,inactive,inactive,inactive,inactive,–,–,–,–,–,–,–,–,–,–
CNC[C@H](O)c1ccc(O)c(O)c1,inactive,–,inactive,inactive,inactive,inactive,inactive,inactive,1.54 µM (active) and 1.16 µM (active),770 nM (active) and 2.31 µM (active),–,inactive,inactive,inactive,inactive,inactive,inactive,inactive,inactive,2.34% [at 19 µM] (inactive)
Cc1ccc(S(=O)(=O)NCl)cc1,inactive,inactive,inactive,inactive,–,–,inactive,inactive,inactive,inactive,–,–,–,–,–,–,–,–,–,–
O=C(O)CCCC(=O)O,inactive,inactive,inactive,inactive,inactive,inactive,inactive,–,–,inactive,inactive,inactive,–,–,–,–,–,–,–,–
C=C[C@H]1CN2CC[C@H]1C[C@@H]2[C@@H](O)c1ccnc2ccc(OC)cc12,inactive,inactive,inactive,inactive,inactive,–,inactive,–,–,–,–,–,–,–,–,–,–,–,–,–
CC(=O)O[C@]1(C(C)=O)CC[C@H]2[C@@H]3C=C(C)C4=CC(=O)CC[C@]4(C)[C@H]3CC[C@@]21C,inactive,54.5 µM (active),inactive,inactive,–,–,inactive,24.3 µM (active),inactive,inactive,–,inactive,–,–,–,–,–,–,–,–
Cc1cccc(Nc2ccccc2C(=O)O)c1C,inactive,inactive,inactive,inactive,inactive,inactive,inactive,–,–,–,inactive,–,inactive,–,–,–,–,–,–,–
CC[C@]12CCCN3CCc4c(n(c5ccccc45)[C@@](O)(C(=O)OC)C1)[C@@H]32,inactive,inactive,inactive,inactive,–,–,inactive,inactive,inactive,–,inactive,–,inactive,–,–,–,–,–,–,–
O=C(O)CCCCCCCCCCCC(=O)O,inactive,inactive,inactive,inactive,–,–,inactive,60.1 µM (active) and inactive,inactive,inactive,inactive,–,–,–,–,–,–,–,–,–
c1ccc2cc3ccccc3cc2c1,inactive,inactive,inactive,inactive,inactive,19.9 µM (active) and 21.7 µM (active),inactive,inactive,inactive,inactive,inactive,–,–,–,–,–,–,–,–,–
CC(C)[C@@H]1CC[C@@H](C)CC1=O,inactive,inactive,inactive,inactive,–,–,inactive,–,–,inactive,–,–,–,–,–,–,–,–,–,–
C[C@]12C=CC(=O)C=C1CC[C@H]1[C@@H]3C[C@@H](O)[C@](O)(C(=O)CO)[C@@]3(C)C[C@H](O)[C@@]12F,inactive,inactive,inactive,inactive,–,–,inactive,inactive,inactive,inactive,–,–,–,inactive,inactive,inactive,inactive,inactive,inactive,–
C[C@]12CC[C@@H]3c4ccc(O)cc4CC[C@H]3[C@@H]1CC[C@H]2O,inactive,–,inactive,inactive,inactive,–,inactive,inactive,inactive,–,inactive and 27.3 µM (active),–,–,–,–,–,–,–,–,–
C=CCOC(=O)C(=C)C,inactive,inactive,inactive,inactive,inactive,inactive,inactive,inactive,inactive,inactive,inactive,inactive,–,–,–,–,–,–,–,–
